In ChEMBL document CHEMBL1961873, “Compounds: GSK PKIS; Assays: Nanosyn kinase panel” (2012):

Experiments:
[1] = molecular target: T1, Serine/threonine-protein kinase TBK1 (Homo sapiens) (UniProt Q9UHD2); conditions: at 1 µM;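 also: values are mean inhibition of TBK1, screened as part of the GSK published kinase inhibitor set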
T1 sequence (whole entry): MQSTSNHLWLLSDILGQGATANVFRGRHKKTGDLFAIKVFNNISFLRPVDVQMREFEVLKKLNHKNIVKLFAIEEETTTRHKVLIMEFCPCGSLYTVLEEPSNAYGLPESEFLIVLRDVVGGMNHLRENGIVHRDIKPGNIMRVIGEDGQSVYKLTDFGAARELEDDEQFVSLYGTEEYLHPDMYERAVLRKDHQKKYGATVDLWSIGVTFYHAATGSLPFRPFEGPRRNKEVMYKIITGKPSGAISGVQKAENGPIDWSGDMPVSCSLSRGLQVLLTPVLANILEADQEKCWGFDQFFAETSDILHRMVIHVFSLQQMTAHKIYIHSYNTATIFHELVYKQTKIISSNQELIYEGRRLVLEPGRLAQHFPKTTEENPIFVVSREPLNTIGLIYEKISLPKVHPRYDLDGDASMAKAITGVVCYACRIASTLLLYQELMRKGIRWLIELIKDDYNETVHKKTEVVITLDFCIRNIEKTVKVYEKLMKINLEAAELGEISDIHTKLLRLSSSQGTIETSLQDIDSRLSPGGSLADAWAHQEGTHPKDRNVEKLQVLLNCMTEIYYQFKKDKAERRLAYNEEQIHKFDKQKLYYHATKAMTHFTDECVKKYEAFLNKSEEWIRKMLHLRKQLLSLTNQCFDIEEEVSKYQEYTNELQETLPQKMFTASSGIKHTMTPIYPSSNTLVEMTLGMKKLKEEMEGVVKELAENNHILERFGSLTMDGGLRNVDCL

[2] = molecular target: T2, Testis-specific serine/threonine-protein kinase 1 (Homo sapiens) (UniProt Q9BXA7); conditions: at 0.1 µM
T2 sequence (whole entry): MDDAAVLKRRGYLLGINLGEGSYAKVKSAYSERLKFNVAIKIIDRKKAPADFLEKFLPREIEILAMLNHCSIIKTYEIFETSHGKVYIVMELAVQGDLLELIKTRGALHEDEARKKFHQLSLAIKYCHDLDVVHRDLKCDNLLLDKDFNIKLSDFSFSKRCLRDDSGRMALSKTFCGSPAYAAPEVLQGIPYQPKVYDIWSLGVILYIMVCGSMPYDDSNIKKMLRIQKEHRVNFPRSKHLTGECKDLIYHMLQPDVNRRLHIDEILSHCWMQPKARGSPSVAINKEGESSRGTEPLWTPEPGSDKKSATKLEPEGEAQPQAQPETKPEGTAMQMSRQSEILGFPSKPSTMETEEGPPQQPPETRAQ

[3] = molecular target: T2, Testis-specific serine/threonine-protein kinase 1 (Homo sapiens); conditions: at 1 µM
[4] = molecular target: T3, Testis-specific serine/threonine-protein kinase 2 (Homo sapiens) (UniProt Q96PF2); conditions: at 0.1 µM
T3 sequence (whole entry): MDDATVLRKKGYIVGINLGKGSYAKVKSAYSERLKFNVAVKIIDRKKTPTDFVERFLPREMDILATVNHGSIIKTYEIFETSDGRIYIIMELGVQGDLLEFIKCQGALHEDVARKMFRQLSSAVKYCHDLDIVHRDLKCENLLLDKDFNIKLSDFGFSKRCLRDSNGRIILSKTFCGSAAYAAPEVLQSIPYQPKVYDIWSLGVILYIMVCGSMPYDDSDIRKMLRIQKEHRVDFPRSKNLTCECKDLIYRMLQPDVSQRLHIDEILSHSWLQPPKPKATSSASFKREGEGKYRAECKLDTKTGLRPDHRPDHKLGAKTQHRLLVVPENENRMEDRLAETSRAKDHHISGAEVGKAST

[5] = molecular target: T3, Testis-specific serine/threonine-protein kinase 2 (Homo sapiens); conditions: at 1 µM
[6] = molecular target: Casein kinase I isoform alpha (Homo sapiens) (UniProt P48729); conditions: at 0.1 µM
Chain of Casein kinase I isoform alpha (Homo sapiens) (P48729 2-337 limits assumed): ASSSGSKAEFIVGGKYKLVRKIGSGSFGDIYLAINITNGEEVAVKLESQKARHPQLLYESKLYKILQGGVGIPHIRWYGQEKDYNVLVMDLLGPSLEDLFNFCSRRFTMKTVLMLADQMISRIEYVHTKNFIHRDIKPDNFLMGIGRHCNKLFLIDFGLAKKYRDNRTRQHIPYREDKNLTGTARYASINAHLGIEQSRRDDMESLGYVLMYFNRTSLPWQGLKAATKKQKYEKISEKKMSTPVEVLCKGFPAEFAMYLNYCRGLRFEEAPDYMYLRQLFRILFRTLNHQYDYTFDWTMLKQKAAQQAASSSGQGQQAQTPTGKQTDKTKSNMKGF

[7] = molecular target: Casein kinase I isoform alpha (Homo sapiens) (UniProt P48729); conditions: at 1 µM
[8] = molecular target: Casein kinase I isoform gamma-1 (Homo sapiens) (UniProt Q9HCP0); conditions: at 0.1 µM
Chain of Casein kinase I isoform gamma-1 (Homo sapiens) (Q9HCP0 whole entry, looked up, canonical isoform): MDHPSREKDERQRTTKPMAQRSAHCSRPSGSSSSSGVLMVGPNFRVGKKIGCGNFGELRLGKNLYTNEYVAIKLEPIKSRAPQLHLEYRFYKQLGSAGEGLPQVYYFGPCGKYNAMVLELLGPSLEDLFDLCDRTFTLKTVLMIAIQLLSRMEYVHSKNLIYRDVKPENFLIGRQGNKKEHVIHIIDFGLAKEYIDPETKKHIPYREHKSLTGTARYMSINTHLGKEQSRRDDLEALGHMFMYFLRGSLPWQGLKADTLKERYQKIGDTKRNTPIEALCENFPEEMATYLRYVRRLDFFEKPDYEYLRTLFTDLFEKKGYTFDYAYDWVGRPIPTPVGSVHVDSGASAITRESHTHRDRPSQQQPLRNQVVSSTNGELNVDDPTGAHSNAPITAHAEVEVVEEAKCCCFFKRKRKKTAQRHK

[9] = molecular target: Casein kinase I isoform gamma-1 (Homo sapiens) (UniProt Q9HCP0); conditions: at 1 µM
[10] = molecular target: Casein kinase I isoform gamma-2 (Homo sapiens) (UniProt P78368); conditions: at 0.1 µM
Chain of Casein kinase I isoform gamma-2 (Homo sapiens) (P78368 whole entry, looked up, canonical isoform): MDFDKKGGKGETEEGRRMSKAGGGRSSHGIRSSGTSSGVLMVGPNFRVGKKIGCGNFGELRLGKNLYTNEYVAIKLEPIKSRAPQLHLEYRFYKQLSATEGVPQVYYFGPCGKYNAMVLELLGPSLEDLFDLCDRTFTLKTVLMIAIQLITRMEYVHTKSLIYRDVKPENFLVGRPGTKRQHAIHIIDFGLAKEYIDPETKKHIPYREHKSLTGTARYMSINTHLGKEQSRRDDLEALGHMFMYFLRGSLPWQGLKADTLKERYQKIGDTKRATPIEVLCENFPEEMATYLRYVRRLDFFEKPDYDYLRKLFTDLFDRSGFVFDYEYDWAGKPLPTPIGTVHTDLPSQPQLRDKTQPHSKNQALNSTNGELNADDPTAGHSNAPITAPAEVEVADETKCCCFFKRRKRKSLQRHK

[11] = molecular target: Casein kinase I isoform gamma-2 (Homo sapiens) (UniProt P78368); conditions: at 1 µM
[12] = molecular target: Casein kinase I isoform gamma-3 (Homo sapiens) (UniProt Q9Y6M4); conditions: at 0.1 µM
Chain of Casein kinase I isoform gamma-3 (Homo sapiens) (Q9Y6M4 whole entry, looked up, canonical isoform): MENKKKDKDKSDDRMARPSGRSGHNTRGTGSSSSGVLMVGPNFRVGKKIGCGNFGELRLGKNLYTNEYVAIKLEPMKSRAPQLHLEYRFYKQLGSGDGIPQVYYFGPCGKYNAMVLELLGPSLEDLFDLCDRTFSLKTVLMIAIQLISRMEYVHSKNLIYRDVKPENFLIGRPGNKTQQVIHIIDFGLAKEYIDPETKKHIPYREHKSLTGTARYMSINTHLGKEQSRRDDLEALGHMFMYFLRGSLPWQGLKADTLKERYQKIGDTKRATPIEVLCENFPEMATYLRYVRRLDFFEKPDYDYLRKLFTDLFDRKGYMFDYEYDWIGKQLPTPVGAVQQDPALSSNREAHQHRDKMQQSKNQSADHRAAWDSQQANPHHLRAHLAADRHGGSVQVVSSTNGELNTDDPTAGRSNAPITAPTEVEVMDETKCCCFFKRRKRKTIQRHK

[13] = molecular target: Casein kinase I isoform gamma-3 (Homo sapiens) (UniProt Q9Y6M4); conditions: at 1 µM
[14] = molecular target: Cyclin-dependent kinase 1 (Homo sapiens) (UniProt P06493); conditions: at 0.1 µM
Chain of Cyclin-dependent kinase 1 (Homo sapiens) (P06493 whole entry, looked up): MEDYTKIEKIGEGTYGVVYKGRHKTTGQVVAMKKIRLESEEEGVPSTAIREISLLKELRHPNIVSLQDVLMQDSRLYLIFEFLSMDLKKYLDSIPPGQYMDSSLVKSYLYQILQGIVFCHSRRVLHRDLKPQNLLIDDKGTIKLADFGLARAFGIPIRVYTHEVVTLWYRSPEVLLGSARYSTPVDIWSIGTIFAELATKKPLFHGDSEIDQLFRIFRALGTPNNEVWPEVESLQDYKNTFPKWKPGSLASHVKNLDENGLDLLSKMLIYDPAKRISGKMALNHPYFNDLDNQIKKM

[15] = molecular target: Cyclin-dependent kinase 2 (Homo sapiens) (UniProt P24941); conditions: at 0.1 µM
[16] = molecular target: Cyclin-dependent kinase 2 (Homo sapiens) (UniProt P24941); conditions: at 1 µM
[17] = molecular target: Cyclin-dependent kinase 2 (Homo sapiens) (UniProt P24941); conditions: at 0.1 µM; remark: listed apart in the source
[18] = molecular target: Cyclin-dependent kinase 2 (Homo sapiens) (UniProt P24941); conditions: at 1 µM; remark: listed apart in the source
[19] = molecular target: CDK3/Cyclin E (Homo sapiens) (UniProt P24864+Q00526); conditions: at 0.1 µM;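 also: reported percentages are mean inhibition values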
Chain of CDK3/Cyclin E (Homo sapiens) (P24864 whole entry, looked up): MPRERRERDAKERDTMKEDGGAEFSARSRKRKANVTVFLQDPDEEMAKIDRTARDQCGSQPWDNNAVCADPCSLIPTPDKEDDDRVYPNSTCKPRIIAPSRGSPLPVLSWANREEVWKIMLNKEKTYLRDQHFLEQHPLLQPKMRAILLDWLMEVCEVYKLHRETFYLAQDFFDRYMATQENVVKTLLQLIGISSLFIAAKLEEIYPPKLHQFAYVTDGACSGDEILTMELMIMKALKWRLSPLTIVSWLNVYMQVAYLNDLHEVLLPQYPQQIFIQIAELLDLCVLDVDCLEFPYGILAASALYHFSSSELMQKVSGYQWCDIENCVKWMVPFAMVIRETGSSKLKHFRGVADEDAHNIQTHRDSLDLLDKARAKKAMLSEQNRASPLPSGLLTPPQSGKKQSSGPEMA
Chain of CDK3/Cyclin E (Homo sapiens) (Q00526 whole entry, looked up): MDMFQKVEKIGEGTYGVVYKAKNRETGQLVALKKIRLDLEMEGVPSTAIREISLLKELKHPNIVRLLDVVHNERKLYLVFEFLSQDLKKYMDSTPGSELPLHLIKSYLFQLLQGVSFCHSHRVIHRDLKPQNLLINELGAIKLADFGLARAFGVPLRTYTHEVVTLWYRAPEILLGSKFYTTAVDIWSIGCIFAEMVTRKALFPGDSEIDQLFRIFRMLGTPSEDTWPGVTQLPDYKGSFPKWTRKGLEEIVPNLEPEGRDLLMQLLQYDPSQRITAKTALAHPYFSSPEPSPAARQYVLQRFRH

[20] = molecular target: Cyclin-dependent kinase 1 (Homo sapiens) (UniProt P06493); conditions: at 1 µM

Row | Compound | inhibition [1] [%] | inhibition [2] [%] | inhibition [3] [%] | inhibition [4] [%] | inhibition [5] [%] | inhibition [6] [%] | inhibition [7] [%] | inhibition [8] [%] | inhibition [9] [%] | inhibition [10] [%] | inhibition [11] [%] | inhibition [12] [%] | inhibition [13] [%] | inhibition [14] [%] | inhibition [15] [%] | inhibition [16] [%] | inhibition [17] [%] | inhibition [18] [%] | inhibition [19] [%] | inhibition [20] [%]
1 | Nc1nc(-c2ccc3c(c2)C(=Cc2cc(Br)c(O)c(Br)c2)C(=O)N3)cs1 | 0.36 | -0.52 | -0.1 | -1.49 | 0.36 | -0.89 | -1.31 | -1.34 | -1.14 | -1.3 | -0.74 | -2.56 | 0.95 | 0.71 | 1.38 | -0.83 | -0.42 | 2.91 | 0.55 | –
2 | Cc1nnc(-c2ccc(C)c(-c3ccc(C(=O)Nc4cccc(C#N)c4)cc3)c2)o1 | 5 | 0.97 | 2.9 | 1.4 | 2.16 | 8.37 | 6.82 | 1.85 | 2.59 | 1.7 | 1.54 | 1.46 | 0.25 | 0.88 | 1.13 | 0.6 | 1.82 | 2.15 | 4.52 | 1.11
3 | CCn1c(-c2nonc2N)nc2cncc(C(=O)N3CCNCC3)c21 | 5.51 | 4.82 | 5.83 | 2.4 | 3.03 | 6.74 | 9.8 | 5.02 | 6.64 | 4.43 | 4.57 | 3.46 | 3.18 | 2.63 | 3.94 | 2.62 | 3.71 | 3.23 | -1.18 | 1.24
4 | CN(C)c1cc2c(Nc3ccc4nc(Cc5ccccc5)[nH]c4c3)ncnc2cn1 | 4.24 | 5.14 | 5.29 | 4.42 | 3.59 | 3.65 | 6.31 | 4.21 | 5.5 | 3.69 | 5.2 | 3.73 | 4.56 | -0.43 | 2.83 | 6.58 | 4.49 | 5.71 | 3.16 | 1.6
5 | COc1cc(C)c(NC(=O)CN(C)C)cc1Nc1nc(Nc2cccc(F)c2C(N)=O)c2cc[nH]c2n1 | 25.5 | 61.6 | 89.3 | 31.8 | 73.2 | -0.74 | 21.5 | 2.04 | 12.9 | 1.61 | 20 | 1.69 | 20.6 | -0.88 | 0.1 | -9.04 | -0.26 | 0.04 | -0.76 | -1.98
6 | NS(=O)(=O)c1ccc(N/N=C2\C(=O)Nc3ccc(C(=O)NCCc4c[nH]cn4)cc32)cc1 | 26.8 | 6.64 | 11.2 | 3.37 | 1.67 | 9.71 | 8.41 | 4.44 | 9.85 | 3.01 | 9.23 | 5.54 | 16.4 | 30.1 | – | – | – | – | 26.9 | 76.1
7 | COc1ccc(-c2ccncc2)cc1C(N)=O | 2.44 | 5.12 | 3.57 | 3.23 | 1.75 | 4.33 | 10.2 | 3.94 | 4.04 | 3.53 | 3.82 | 3.17 | 1.39 | 2.26 | 3.39 | 2.68 | 3.05 | 4.66 | -2.82 | 0.88
8 | CC(=O)Nc1cccc(C#Cc2cncnc2Nc2ccc(OCc3cccc(F)c3)c(Cl)c2)n1 | -0.27 | 2.3 | 4.75 | 0.15 | 5.54 | 0.01 | -1.03 | -1.49 | -2.35 | -0.28 | -2.14 | -0.5 | -0.34 | -0.13 | -1.04 | -0.26 | -1.65 | -0.18 | 1.2 | -0.16
9 | c1cnn2ncc(-c3ccnc(Nc4ccc5c(c4)OCCO5)n3)c2c1 | 23.9 | 4.39 | 18.1 | 2.63 | 4.19 | 9.95 | 44.9 | 4.47 | 22.1 | 7.95 | 46.9 | 6.57 | 38 | 71.3 | 65.5 | 86.1 | 73.6 | – | 36.9 | 92.9
10 | CCn1c(-c2nonc2N)nc2cncc(C(=O)N3CC[C@H](N)C3)c21 | 19.7 | 7.36 | 18.9 | 3.56 | 5.01 | – | – | 3.59 | 4.35 | 3.12 | 3.73 | 2.49 | 2.9 | 0.41 | 2.14 | -1.11 | 2.3 | 5.5 | 5.34 | –
11 | CCN1CCC(CC(=O)Nc2n[nH]c3nc(-c4cccs4)c(Br)cc23)CC1 | 1.1 | -1.56 | -1.9 | -1.62 | -1.24 | 0.63 | -0.71 | -2.56 | -1.74 | -1.74 | -0.99 | -2.3 | 0.47 | 0.69 | 0.61 | 6.41 | -0.6 | 5.24 | -0.39 | 5
12 | COC(=O)Nc1nc2cc(Oc3ccc(NC(=O)Nc4cccc(C(=O)O)c4)cc3)ccc2[nH]1 | 2.42 | 0.41 | 0.96 | 0.4 | 0.93 | 2.25 | 0.72 | -2.42 | -2.13 | -2.21 | -2.28 | -2.29 | -0.39 | -2.2 | -1.03 | 4.44 | 1.71 | 1.67 | 1.76 | 0.34
13 | O=C(Nc1n[nH]c2nc(-c3ccco3)c(Br)cc12)C1CC1 | 4.8 | 4.63 | 1.5 | -0.36 | -1.08 | 1.36 | 3.16 | 3.71 | 2.78 | 2.3 | 2.51 | 2.64 | 0.87 | 0.89 | 3.87 | 28.4 | 3.75 | 9.11 | 3.8 | 5.15
